Screening data (PubChem BioAssay)
This is a sample that favours compounds with a hit; in the whole collection about 4.5% have one here.
CSC inhib: cancer stem cell viability inhibitors, primary screen, luminescence | cancer stem cell-like cells viability | inhibition, % at 7.5 µM | 300,000 tested, 1.1% active | AID 2717, 2010; in the data active means inhibition above about 75%; tested in HMLE shEcad cells
Jurkat NFkB inh: inhibitors of induced NF-kB luciferase reporter, primary screen, TCR NF-kB activation inhibitor project, cell-based, luminescence, uHTS | Jurkat, PMA/ionomycin-induced NF-kB luciferase reporter | inhibition, % at 4 µM | 330,000 tested, 0.53% active; in the data active means inhibition above about 50%
aSyn 5UTR inh: MLPCN primary screen, SNCA 5' untranslated region; inhibition, % (tested at 7.5 µM); alpha-synuclein 5'UTR reporter, inhibitor activity; AID 1813, 2009; 300,000 tested, 0.82% active; in the data active means inhibition above about 60%;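 further: H4 neuroglioblastoma cells stably carrying SNCA 5'UTR luciferase fusion; 0% = DMSO wells and 100% = positive control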
Mdm2 MdmX PPI: inhibitors of human Mdm2-MdmX association, primary screen, cell-based, luminescence, split luciferase, SaOS-2, uHTS. SaOS-2 split-luciferase Mdm2/MdmX complementation. inhibition, % at 8 µM. 330,000 tested, 3% active. AID 485346, 2010;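 active means inhibition of at least 50% at 8 µM in the primary screen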
697 NFkB inh: inhibitors of PMA/ionomycin-induced NF-kB reporter, 697 cells, primary screen, B-cell NF-kB inhibitor project, cell-based, luminescence, uHTS; inhibition, % at 4 µM; 697 B-cell NF-kB luciferase reporter, 16 h; 330,000 tested, 0.33% active; in the data active means inhibition above about 35%
Gli-Sufu antag: Gli-Sufu pathway antagonists, primary screen, luciferase luminescence, Sufu-KO-LIGHT cells, uHTS; Sufu-KO-LIGHT fibroblasts, Gli luciferase reporter luminescence; inhibition, % at 5 µM; 340,000 tested, 0.74% active;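 active means inhibition above about 55%, limit read from the data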;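 further: 0% = DMSO-treated cells and 100% = wells with medium but no cells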
Jurkat NFkB conf: PMA/ionomycin-induced NF-kB reporter inhibitors, Jurkat retest, confirmation, T-cell NF-kB inhibitor project, cell-based, luminescence, single concentration | shares compounds with Jurkat NFkB inh | 2,700 tested, 27% active | inhibition, % at 4 µM | Jurkat NF-kB luciferase, 16 h;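 active means inhibition reaching about 45% at 4 µM in either replicate, limit read from the data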;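 further: plate controls were PMA/ionomycin stimulated DMSO wells for no effect and unstimulated DMSO wells for full effect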
697 NFkB conf: PMA/ionomycin-induced NF-kB reporter inhibitors, 697 retest, confirmation, B-cell NF-kB inhibitor project, cell-based, luminescence, single concentration; shares compounds with 697 NFkB inh; 697 B-cell NF-kB luciferase, 16 h; inhibition, % at 4 µM; 2,000 tested, 35% active; AID 449746, 2010; in the data active means inhibition mostly above about 28%, no sharp cut-off; inactive means mostly below about 22%
Mdm2-MdmX conf: Mdm2-MdmX complex disruptors, retested hits, confirmation, luminescence, single concentration; Mdm2-MdmX binding, luminescent assay; shares compounds with Mdm2 MdmX PPI; AID 489028, 2010; 10,000 tested, 55% active; inhibition, % at 8 µM; in the data active means inhibition above about 40%
FLuc counter: full-length luciferase signal inhibition, confirmation, counter-screen for Mdm2/MdmX interaction inhibitor project, cell-based, single concentration, SaOS-2. shares compounds with Mdm2 MdmX PPI. SaOS-2 full-length luciferase counterscreen, luminescence. inhibition, % at 8 µM. 6,200 tested, 77% active. AID 504607, 2011;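 active means mean inhibition at 8 µM reaching about 37%, which flags the compound as non-specific, limit read from the data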;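 further: p53-null SaOS-2 cells with luciferase driven by a doxycycline-inducible promoter; compound on cells about two nights before reading with doxycycline added after day one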
Gli antag conf: Gli-SUFU pathway antagonists, confirmation, single concentration, luciferase luminescence, Sufu-KO-LIGHT cells. shares compounds with Gli-Sufu antag. Gli luciferase reporter. 2,500 tested, 40% active. AID 602428, 2012. inhibition, % at 5 µM;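 active means mean inhibition at 5 µM reaching about 45%, limit read from the data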;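 further: plate controls were DMSO-treated cells for no effect and wells lacking cells for full effect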
Gli cytotox: cytotoxicity in Sufu-KO-LIGHT cells, confirmation, cytotoxicity control for Gli-SUFU antagonist project, cell-based, ATP luminescence, single concentration. shares compounds with Gli-Sufu antag. cytotoxicity, % at 5 µM. 2,500 tested, 32% active;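 active means mean cytotoxicity at 5 µM above about 25%, limit read from the data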;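 further: cells exposed to compound overnight for roughly 16 to 18 hours; plate controls were DMSO wells with cells for no effect and medium without cells for full effect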
Wnt3a counter: Wnt3a reporter signal inhibition, confirmation, counter-screen for Gli-SUFU antagonist project, Wnt-LIGHT cells, luminescence, single concentration; shares compounds with Gli-Sufu antag; Wnt3a-driven luciferase reporter; inhibition, % at 6.25 µM; 2,500 tested, 20% active; AID 651995, 2013;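 active means mean inhibition above about 25%, limit read from the data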
Numbers without * were called inactive; nt = no result given.

SMILES	CSC inhib	Jurkat NFkB inh	aSyn 5UTR inh	Mdm2 MdmX PPI	697 NFkB inh	Gli-Sufu antag	Jurkat NFkB conf	Mdm2-MdmX conf	FLuc counter	Gli antag conf	Gli cytotox	Wnt3a counter	others
Cc1ccc2cc3cc(C(=O)N4CCCCC4C)oc3nc2c1 (stereo not drawn)	31	-210	-200	-201	-329	-107	-160	nt	nt	nt	nt	nt	697 NFkB conf=-290
O=C(c1cc(COc2cccc3cnccc23)on1)N1CCCC(CCCO)C1 (stereo not drawn)	10	55*	-5	37	56*	80*	77*	nt	nt	74*	29*	4	697 NFkB conf=101*
CCOc1ccc(N(CC(=O)Nc2ccccc2OCC)S(=O)(=O)c2c(C)noc2C)cc1	46	57*	95*	65*	-25	53	62*	62*	90*	63*	52*	47*
CC1CCCN(c2ncnc3c2cnn3-c2ccc(Cl)cc2)C1 (stereo not drawn)	61	60*	98*	96*	-8	81*	87*	95*	42*	92*	67*	106*
CCn1c2ccccc2c2cc(NC(=O)c3cc(OC)cc(OC)c3)ccc21	84*	60*	101*	43	3	59*	41	nt	nt	62*	55*	-10
O=C(/C=C/c1ccc(O)c(O)c1)c1ccccc1O	44	-18	-293	-74	-276	12	nt	nt	nt	nt	nt	nt	697 NFkB conf=-180
CC(C)CCc1noc(CN(C)CCC2CCOCC2)n1	-14	-3	-9	11	17	13	nt	nt	nt	nt	nt	nt
CCC(C)N(C(=O)Cn1c(=O)cnc2ccccc21)C1CCS(=O)(=O)C1 (stereo not drawn)	nt	7	0	11	17	-4	nt	nt	nt	nt	nt	nt
Cn1nc(C(C)(C)C)cc1C(=O)NCc1ccc(N2CCCC2=O)cc1	18	66*	-13	6	42*	81*	66*	nt	nt	77*	36*	42*	697 NFkB conf=57*
COc1ccc(CC(=O)Nc2ccc(S(=O)(=O)N(C)C3CCN(C)CC3)cc2)cc1	nt	-9	nt	12	-6	-4	nt	nt	nt	nt	nt	nt
Cc1ccc(S(=O)(=O)NCc2ccncc2)cc1C	-11	52*	-3	15	22	74*	55*	nt	nt	73*	26*	36*
C[C@H](NS(=O)(=O)c1ccc(Cl)cc1)C(=O)OCC(=O)Nc1cc(S(=O)(=O)N2CCOCC2)ccc1Cl	nt	nt	nt	nt	nt	4	nt	nt	nt	nt	nt	nt
O=C(O)c1ccc(N/N=C/c2cc3cc4c(cc3nc2Cl)OCCO4)cc1	5	-103	8	-23	-493	-133	nt	nt	nt	nt	nt	nt	697 NFkB conf=-480
Cc1cc(N2CCC(C)CC2)nc(NCc2ccccc2)n1	37	53*	-9	80*	-28	52	4	51*	40*	22	31*	-17
Cc1[nH]n(-c2ccc([N+](=O)[O-])cc2)c(=O)c1C=NCCN1CCN(C(=O)c2ccccc2)CC1	58	4	-14	-13	1	-25	nt	nt	nt	nt	nt	nt
COc1ccccc1N=C(C)C1=C(O)CC(c2ccccc2)CC1=O (stereo not drawn)	41	69*	122*	61*	9	56*	42	55*	79*	54*	63*	-35
COc1ccc(-c2cc(-c3ccccc3O)[nH]n2)cc1	-11	-160	-57	-186	-361	5	-145	nt	nt	nt	nt	nt	697 NFkB conf=-442
COc1ccccc1-c1cc2nc(C)c(CCC(=O)NCc3ccco3)c(C)n2n1	-7	9	21	28	33	12	nt	nt	nt	nt	nt	nt
O=C(Nc1cccc(F)c1)C1C2C=CC3(CN(CCCN4CCOCC4)C(=O)C13)O2 (stereo not drawn)	nt	6	2	17	9	-2	nt	nt	nt	nt	nt	nt
CCOc1ccccc1NS(=O)(=O)c1ccc(-c2cnc(C3CC3)o2)cc1	17	55*	20	73*	-81	55*	58*	56*	117*	59*	56*	-12
O=C(N/N=C/c1ccccc1O)NC12CC3CC(CC(C3)C1)C2	37	-51	-168	-19	-83	-5	nt	nt	nt	nt	nt	nt
O=C(Oc1ccccc1N1C(=O)C2CC=CCC2C1=O)c1ccc(Br)cc1 (stereo not drawn)	-7	-3	-59	-34	-15	52	nt	nt	nt	17	11	-16
COc1ccc2nc3cc(Cl)ccc3c(Nc3ccc(O)c(CN4CCN(C)CC4)c3)c2c1	nt	nt	nt	nt	nt	16	nt	nt	nt	nt	nt	nt
Cc1ccc(F)c(CNC(=O)C2CCC(=O)N(CCCN3CCCC3=O)C2)c1F (stereo not drawn)	-7	6	5	17	2	-8	nt	nt	nt	nt	nt	nt
CCOCCOC(=O)c1[nH]c2c(c1C)C(=O)CC(c1ccccc1)C2 (stereo not drawn)	55	60*	41	50*	-53	52	51*	56*	96*	53*	60*	-40
COC(=O)C1=C(CN2CCCc3ccccc32)NC(=O)NC1c1ccc(F)cc1 (stereo not drawn)	-1	54*	79*	70*	1	82*	79*	72*	38*	36	19	72*
CN(C)c1cc[n+](CC(=O)c2ccc(-c3ccccc3)cc2)cc1	13	73*	40	60*	62*	88*	60*	44*	48*	86*	38*	39*	697 NFkB conf=46*
